# Assay results taken from article PMC4336329 (PLoS ONE, 2015).
# Out of some 310,000 compounds screened, about 14,000 (4.5%) showed an effect of 50% or more. Effects have a minus sign here. The sample as a whole holds a higher share of strong results than the screen did.
# Target: human ether-à-go-go-related gene (hERG) potassium channel (human, UniProt Q12809)
# Assay: primary screen, population patch clamp on CHO cells stably expressing hERG; higher = less effect of the substance
# 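Note: peak tail current of the secondary pulse compared with the same well before compound.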
# Sequence of human ether-à-go-go-related gene (hERG) potassium channel (Q12809 whole entry, looked up): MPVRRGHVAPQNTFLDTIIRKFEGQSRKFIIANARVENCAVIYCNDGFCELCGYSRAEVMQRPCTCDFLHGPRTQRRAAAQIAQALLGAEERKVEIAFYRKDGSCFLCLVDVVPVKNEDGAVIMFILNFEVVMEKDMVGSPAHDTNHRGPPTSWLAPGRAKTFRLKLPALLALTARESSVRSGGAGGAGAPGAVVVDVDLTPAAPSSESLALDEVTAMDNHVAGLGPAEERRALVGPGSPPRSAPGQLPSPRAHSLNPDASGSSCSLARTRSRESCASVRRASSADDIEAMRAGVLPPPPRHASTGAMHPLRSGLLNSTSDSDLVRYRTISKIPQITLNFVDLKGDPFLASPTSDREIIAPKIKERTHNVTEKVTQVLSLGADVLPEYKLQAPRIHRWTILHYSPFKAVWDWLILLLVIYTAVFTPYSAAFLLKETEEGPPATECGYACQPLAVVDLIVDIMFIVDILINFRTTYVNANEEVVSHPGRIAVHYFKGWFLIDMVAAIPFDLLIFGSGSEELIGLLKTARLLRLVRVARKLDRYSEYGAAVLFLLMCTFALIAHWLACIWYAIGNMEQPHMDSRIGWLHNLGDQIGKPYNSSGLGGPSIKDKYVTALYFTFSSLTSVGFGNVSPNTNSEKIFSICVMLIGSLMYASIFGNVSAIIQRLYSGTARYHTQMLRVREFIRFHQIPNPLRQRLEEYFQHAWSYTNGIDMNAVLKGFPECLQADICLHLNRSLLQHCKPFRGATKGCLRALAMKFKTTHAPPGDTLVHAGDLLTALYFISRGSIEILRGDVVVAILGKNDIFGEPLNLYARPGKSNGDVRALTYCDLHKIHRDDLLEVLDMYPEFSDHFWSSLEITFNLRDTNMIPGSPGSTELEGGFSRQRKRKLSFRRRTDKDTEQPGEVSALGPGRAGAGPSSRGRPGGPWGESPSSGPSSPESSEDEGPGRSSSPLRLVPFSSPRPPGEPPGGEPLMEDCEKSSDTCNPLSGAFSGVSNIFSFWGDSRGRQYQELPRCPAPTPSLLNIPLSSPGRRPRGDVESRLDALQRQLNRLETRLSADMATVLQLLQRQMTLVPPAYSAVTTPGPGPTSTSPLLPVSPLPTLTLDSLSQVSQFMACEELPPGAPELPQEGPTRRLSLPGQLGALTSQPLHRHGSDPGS
row,Compound,"hERG current change (%, negative = inhibition) at 10uM [%]"
1,Cn1ccc(NS(=O)(=O)c2cc(Br)ccc2Br)n1,0.158
2,CC1(C)Cc2nc3oc4c(N(CCO)Cc5ccccc5)ncnc4c3cc2CO1,-65.6
3,COc1ccccc1C(=O)Nc1c2c(nn1-c1ccc(Cl)cc1)CS(=O)(=O)C2,9.63
4,COC(=O)c1cc(-c2ccc(OC)c(OC)c2)c2c(=O)[nH]c(=O)n(C)c2n1,21.3
5,CN1CCN(CC(=O)Nc2ccc([N+](=O)[O-])cc2C(=O)c2ccccc2)CC1,-84.6
6,O=C1Nc2cc(C(=O)NCC3CCCO3)ccc2S/C1=C/c1ccccc1F (stereo not shown),-4.84
7,CNC(=O)c1c(C)nn(-c2ccc(F)c(Cl)c2)c1-c1cc(C)on1,4.71
8,S=C(NCCCN1CCOCC1)N1CCN(c2cccc(Cl)c2)CC1,-40.2
9,Cc1ccc(NCC(=O)N/N=C\c2cccc(O)c2)cc1,1.98
10,COc1ccccc1N1CCN(C(=O)c2cc(C)oc2C)CC1,21
11,Cc1ccc(NC(=S)N(CCCN2CCC(C)CC2)Cc2ccco2)cc1C,-70.3
12,Cn1ccnc1SCC(=O)Nc1nc2c(F)c(F)c(F)cc2s1,11.3
13,COC(=O)c1cc2c(=O)n3ccccc3nc2n(Cc2cccnc2)c1=N,-64
14,CC1(C)C2CC=C(CN3CCC(O)CC3)C1C2 (stereo not shown),-7.45
15,COc1ccc(Cn2nnc3c(=O)[nH]c(C4CCCN(C(=O)c5ccccc5)C4)nc32)cc1 (stereo not shown),-22.5
16,Cc1ccccc1OCC(=O)OCn1nnc2ccccc2c1=O,19.6
17,O=C(c1ccc(Cl)c(S(=O)(=O)N2CCCC2)c1)N1CCCCC1,3.08
18,COc1cccc(CNS(=O)(=O)c2cc3c(cc2C)NC(=O)CO3)c1,-25.4
19,COc1ccc(N2C(=O)/C(=C\c3ccco3)N=C2SCC(=O)NC(C)C)cc1Cl,4.42
20,COc1ccc(-c2c(C(C)=O)c(C)nc3sc4c(=N)n(N)cnc4c23)cc1,3.48
21,COc1ccc(-c2[nH]ncc2CN2CCCC(C(=O)c3ccc(OC)cc3OC)C2)cc1 (stereo not shown),-65
22,COc1ccc(NC(=O)CSc2nc3ccccc3c(=O)n2CCC(=O)N2CCCCC2)cc1,-69.2
23,CC1CCCN(CC(O)COCC2COc3ccccc3O2)C1.Cl (stereo not shown),-28.2
24,CC/C(=N\NC(=O)c1ccc(-c2ccccc2)cc1)C12CC3CC(CC(C3)C1)C2,0.121

row,Compound,"hERG current change (%, negative = inhibition) at 10uM [%]"
1,O=[N+]([O-])c1cccc(-c2nnn(C34CC5CC(CC(C5)C3)C4)n2)c1,5.85
2,Cc1ccc(CN2CCCC(C(=O)c3cccc(C(F)(F)F)c3)C2)o1 (stereo not shown),-19.3
3,CCN(CC)S(=O)(=O)c1cccc(-c2n[nH]c(=S)n2/N=C/c2ccc(C(=O)OC)cc2)c1,-34
4,O=C(/C=C/c1ccc([N+](=O)[O-])s1)N1CCCCC1,-38.7
5,COc1ccc(CCN2C(=O)NC(NC(C)=O)(C(F)(F)F)C2=O)cc1OC (stereo not shown),7.51
6,O=C(Nc1ccc(OC(F)(F)F)cc1)c1ccc(S(=O)(=O)N2CCOCC2)o1,-53.7
7,CCCCC(=O)Nc1ccc(C(=O)N2CCCC(C(=O)OCC)C2)cc1 (stereo not shown),7.66
8,O=C(O)c1ccc(COc2ccc3c4c(c(=O)oc3c2)CCC4)o1,21.4
9,CCC(=O)c1ccc(OCC(O)CN2CCOCC2)cc1 (stereo not shown),7.44
10,CSC1=C(C#N)C(c2ccc(Cl)cc2)C2=C(CC(C)(C)CC2=O)N1 (stereo not shown),-6.94
11,Cc1cc(C(=O)N/N=C/c2ccco2)n[nH]1,31.6
12,COCCNC(=S)N1CCc2cc(OC)c(OC)cc2C1COc1ccc(C(C)C)cc1 (stereo not shown),16.7
13,CCN(CC)S(=O)(=O)c1ccc(C(C)NC(=O)C2CCCN2C(=O)c2cccs2)cc1 (stereo not shown),-15.5
14,Fc1ccc(NCc2nnc(SCc3nnc(-c4ccccc4)o3)n2CC2CCCO2)cc1 (stereo not shown),-53.1
15,COc1ccc(Cl)cc1NC(=O)CNc1ccccc1CN(C)C1CCCCC1,-37.9
16,CCOc1ccc(N(CC(=O)Nc2c(C)n(C)n(-c3ccccc3)c2=O)S(=O)(=O)c2ccc(F)cc2)cc1,-17.6
17,COc1ccc(C2=NC(=O)/C(=C\c3cc(OC)c(OC)c(OC)c3)O2)cc1,8.26
18,CCN(CC(=O)Nc1c(F)cccc1F)C(=O)CCC(=O)c1ccc(F)cc1,-12.1
19,COCCCNCCOc1ccc(C(C)(C)c2ccccc2)cc1.O=C(O)C(=O)O,-54.5
20,CCC1(c2ccc(F)cc2)NC(=O)N(CC(=O)N2c3ccccc3CC2C)C1=O (stereo not shown),-12.9
21,Cc1ccc(-n2c(O)c(C=NCc3ccccn3)c3ccccc3c2=O)cc1,-3.79
22,O=C(Nc1ccnn1C1CCN(Cc2c[nH]c3ccccc23)CC1)c1ccccc1,-44.7
23,COc1ccc(Nc2nc(N3CCCC3)c3ccccc3n2)cc1.Cl,-70
24,O=C1CC(c2ccccc2)CC(O)=C1C=NCCN1CCN(Cc2ccccc2)CC1 (stereo not shown),-63.1

row,Compound,"hERG current change (%, negative = inhibition) at 10uM [%]"
1,Cn1ncc2c(N3CCCCC3)nc(NCCCO)nc21,11.9
2,COCCn1c(SCC(=O)N(C)C2CCS(=O)(=O)C2)nc2ccccc2c1=O (stereo not shown),-12.1
3,COc1cc2c(c(OC)c1OC)-c1c(cc(OC)c(OC)c1OC)C[C@H](C)[C@H](C)C2,-71.9
4,O=C(CCCc1nc2ccccc2s1)NCc1cccnc1,0.483
5,Cc1ccc(CNC(=O)C2CCCN(Cc3cnn(-c4ccccc4)c3-n3cccc3)C2)cc1 (stereo not shown),-65.3
6,O=C(CSc1nnc(-c2cccnc2)n1Cc1ccccc1)NCc1ccccc1,-14.1
7,CNC(=O)c1ccccc1NC(=O)C1CC(=O)N(c2ccc(OC)cc2)C1 (stereo not shown),-12.3
8,CN(C(=O)c1ccc(OC2CCN(CCc3ccccc3)CC2)cc1)C1CCOCC1,-9.93
9,C=CCn1c(=O)/c(=C/c2ccc(F)cc2)s/c1=C(\C#N)c1nnc2n1CCCCC2,-59.9
10,CCCCCCn1c(SCC(=O)OC)nc2c1c(=O)[nH]c(=O)n2C,-70.1
11,CCCN(CCC)CC(O)COc1ccc([N+](=O)[O-])cc1 (stereo not shown),-77.1
12,CCCSc1cc(N2CCCC2)nc(-c2ccccc2)n1,15.5
13,CC(CNC(=O)c1ccc(OC2CCN(Cc3ccccn3)CC2)cc1)Oc1cccnc1 (stereo not shown),-21.9
14,CC(C)(C)NCC(O)CON=C1c2ccccc2-c2ccccc21 (stereo not shown),-28.5
15,O=C(CSc1nc2c(sc3ccccc32)c(=O)n1CCCN1CCCC1)NCC1CCCO1 (stereo not shown),-61.6
16,COc1cccc(COc2ccc3c(C)c(Cc4ccccc4)c(=O)oc3c2)c1,6.98
17,O=C1CC(c2ccccc2)CC(=NCCO)/C1=C(\O)CCCN1C(=O)c2ccccc2C1=O (stereo not shown),-71.9
18,Cc1ccc(C)c(NC(=O)c2cccc(Oc3ccc([N+](=O)[O-])cc3Cl)c2)c1,-4.21
19,Cc1ccc(CN2CCCC(CO)(Cc3ccccc3C)C2)s1 (stereo not shown),-37.7
20,O=C(O)c1cc([N+](=O)[O-])ccc1C(=O)Nc1ccccc1,12.7
21,CN1CCN(C(CNS(=O)(=O)c2ccc(Cl)cc2)c2cccnc2)CC1 (stereo not shown),-55.6
22,S=C(NC1CCCCC1)N1CCN(C/C=C/c2ccccc2)CC1,-21.8
23,COc1ccc(CN2CCCC(CNC(=O)c3ccc(F)cc3)C2)c(C)c1C (stereo not shown),-75.5
24,CSc1cccc(NC(=O)/C=C/c2ccc(Cl)cc2)c1,-4.08

row,Compound,"hERG current change (%, negative = inhibition) at 10uM [%]"
1,O=C(CN1CCN(c2ccccc2)CC1)c1ccc2cc[nH]c2c1,11.4
2,CCOC(=O)c1c(NC(=O)c2ccc(Cl)cc2)csc1C,-0.689
3,O=C(c1ccc(OC2CCN(Cc3ccccc3O)CC2)cc1)N1CCCCC1,3.29
4,O=C(c1ccccc1)N1CCC(O)(c2cccnc2)CC1,16.1
5,CC(C)C(=O)c1cn(Cc2ccccc2C#N)c2ccccc12,-10.8
6,CC1CCC2C(=O)N(c3ccccc3OC(=O)c3ccccc3F)C(=O)C2C1 (stereo not shown),-10.3
7,CCOC(=O)Nc1ccc(C)cc1NC(=O)OCC,11.7
8,COc1ccc(Nc2ccnc3ccccc23)cc1.Cl,-33.8
9,COc1ccc(NCc2ccsc2)cc1,2.52
10,NS(=O)(=O)c1ccc(CCNC(=O)c2cc([N+](=O)[O-])ccc2N2CCOCC2)cc1,-15.2
11,CC1CN(C(=O)COC(=O)c2c(Cl)cccc2Cl)CC(C)O1 (stereo not shown),6.73
12,CSc1ccc(CN(C)CC(=O)Nc2ccc(NC(C)=O)cc2)cc1,-25.8
13,NC(=O)c1cc([N+](=O)[O-])ccc1N1CCCCC1,-17.2
14,COc1ccc(-c2cc(C)no2)cc1S(=O)(=O)N1CCN(C(=O)c2ccco2)CC1,-6.28
15,CC1CCN(C(=O)CN2C(=O)c3cccc4cccc(c34)C2=O)CC1,2.37
16,O=C(c1ncn(Cc2ccccc2)c1C(=O)N1CCc2ccccc2C1)N1CCc2ccccc2C1,-30.4
17,Cc1ccc(S(=O)(=O)Nc2cccc(C(=O)NCC(C)(C)N3CCOCC3)c2)cc1F,-50.3
18,CCN(CC)C(=O)Oc1cc2c(-c3cc4cccc(OC)c4o3)cc(=O)oc2cc1C,9.85
19,CC(C)Cn1c(N)c(C(=O)COC(=O)c2ccc(Cl)cc2)c(=O)n(C)c1=O,-37.4
20,O=C(COc1ccc2c3c(c(=O)oc2c1)CCC3)NC1CCCCC1,4.83
21,COc1ccc(O)c(-c2cc(-c3cccs3)[nH]n2)c1,0.169
22,CCOC(=O)c1sc2nc(CSc3ccccc3)[nH]c(=O)c2c1C,3.8
